According to PubChem BioAssay AID624298 (National Center for Advancing Translational Sciences (NCATS), 2012):
Records with an inconclusive call do not appear. The source made the active and inactive calls. The call rests on the fitted dose curve; in most records, active means well fitted activation curve with a large enough effect; inconclusive means small, poorly fitted or top-dose-only effect; inactive means no such curve, though single readings can be large or run the other way.

Assay: Activators of T cell receptors: Hit Validation;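 further: cytokine measured is secreted IL-2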; on activation: 0% is about no effect
Settings: primary human leukocytes, cytokine release by HTRF, 48 h, TCR-stimulated with anti-CD3 beads; series mostly up to 46.1 µM; activation: at the top concentration
Method in brief: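 Primary human leukocytes incubated 48 hr with anti-CD3 beads plus compound, without co-stimulation. Secreted IL-2 quantified by HTRF (europium cryptate donor, d2 acceptor, 665 nm emission).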
Potency means the concentration at half of the fitted maximal effect.

| SMILES | activation | Potency |
| --- | --- | --- |
| COc1cc2c(cc1O)CCN(C(=O)CSc1nncn1C)[C@@H]2C | 5.94% (inactive) |  |
| CC(C)(C)CC(=O)N1CCN(c2ccc(S(=O)(=O)N3CCOCC3)cc2[N+](=O)[O-])CC1 | 3.63% (inactive) |  |
| O=C1C=C(NCCc2ccccc2)C2(CCCCC2)O1 | 7.06% (inactive) |  |
| CC1CCN(CCNC(=O)C2CCN(S(=O)(=O)c3cccc4nsnc34)CC2)CC1 | -0.821% (inactive) |  |
| CC[n+]1ccc(/C=C/c2ccc(N(C)C)cc2)c2ccccc21 |  | 4.45 µM (active) |
| CSCc1c(C(=O)OCC(=O)NC2CCCCC2)oc2ccccc12 | 3.06% (inactive) |  |
| Cn1c(=O)c2c(ncn2CC(O)CO)n(C)c1=O (configuration not stated) | 7.71% (inactive) |  |
| CCN(CC(=O)Nc1c(F)cccc1F)C(=O)C1CCN(S(=O)(=O)c2ccccc2C(=O)OC)CC1 | -0.863% (inactive) |  |
| Cc1ccc(NS(=O)(=O)c2ccc(C)c(C(=O)NCC(c3ccccc3)N(C)C)c2)cc1 (configuration not stated) | 6.06% (inactive) |  |
| Cc1ccc(NC(=S)c2ccc(N(C)C)cc2)cc1 | 2.2% (inactive) |  |
| Cc1ccc(S(=O)(=O)N2CCC(C(=O)NNC(=O)c3ccccc3O)CC2)cc1C | 4.73% (inactive) |  |
| Nn1c(SCc2ccccc2F)nnc1-c1ccccn1 | 6.47% (inactive) |  |
| COc1ccc(-n2c(=O)[nH]cc(C(=O)Nc3ccc4c(c3)OCO4)c2=O)cc1OC | -5.9% (inactive) |  |
| COc1cc(NC(=O)CN2CCN(S(=O)(=O)/C=C/c3ccccc3)CC2)cc(OC)c1OC | 3.25% (inactive) |  |
| S=c1[nH]nc(-c2cccnc2)n1C1CCCCC1 | 13.6% (inactive) |  |
| CCC(=O)N1CCN(c2ccc(NC(=O)c3ccc([N+](=O)[O-])o3)cc2)CC1 | 7.54% (inactive) |  |
| CCN(CC)CC(=O)c1c(N)n(Cc2ccccc2)c(=O)n(C)c1=O | 5.63% (inactive) |  |
| COc1cc(C(=O)Nc2ccn(C)n2)ccc1OC(F)F | 6.29% (inactive) |  |
| CCCc1nc2ccccc2c(=O)n1CCc1ccccc1 | 4.77% (inactive) |  |
| N#Cc1ccc(CN2CCN(C(=O)c3ccc(S(=O)(=O)NCc4ccco4)cc3)CC2)cc1 | 9.02% (inactive) |  |
| COc1ccc(C(=O)COC(=O)c2sc(C)nc2C)cc1OC | 5.32% (inactive) |  |
| CN(C)c1ccc(NC(=O)COC(=O)CNC(=O)c2cccs2)cc1 | -40.9% (inactive) |  |
| CC(C)CSc1nc2c(c(=O)[nH]c(=O)n2C)n1CC(O)COc1cccc2ccccc12 (configuration not stated) | 10.2% (inactive) |  |
| COc1ccc(Cl)cc1NC(=O)CN(C)C(=O)c1cn2ccccc2n1 | -2.38% (inactive) |  |
| COc1ccc(NC(=O)C(c2ccccn2)N(C(C)=O)c2ccc(C)cc2)cc1 (configuration not stated) | -1.67% (inactive) |  |
| O=C(Nc1nnc(-c2ccccc2)s1)c1cccc(S(=O)(=O)N2CCOCC2)c1 | 8.4% (inactive) |  |
| COc1ccc(C(=O)c2sc3nc(C)cc(-c4cccs4)c3c2N)cc1OC | 9.06% (inactive) |  |
